Measured values as given in the supplement of paper PMC6555819.

Tests used:
Assay in all cases: PBM binding z-score (relative to random genomic background probes); higher = stronger binding; sequences stand for … in GC…GCGATTGACAGCGTAGAATGAAGG
[1] = tested on: PPARg:RXRa DBDmut IVT, anti-RXR (DBD mutation: RXRa K156A/R161A, NR concentration 270 nM, RXRa partner concentration 90 nM)
Procedure, shortened: (§1)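 Ligand-free nuclear receptor dimers were applied to custom Agilent 4×180K protein-binding microarrays whose double-stranded probes carried direct-repeat seeds, single-nucleotide variants, half-site ablations and random human genomic background sequences in 34-nt variable regions. Incubation lasted 1 h. Binding z-scores were computed against the random background probes from regression-normalized fluorescence.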

[2] = tested on: PPARg:RXRa IVT, anti-PPARg (NR concentration 270 nM, RXRa partner concentration 90 nM)
Procedure, shortened: as §1

[3] = tested on: PPARg DBDmut:RXRa IVT, anti-PPARg (DBD mutation: PPARg1 K132A/R137A, NR concentration 270 nM, RXRa partner concentration 90 nM)
Procedure, shortened: as §1

[4] = tested on: PPARg DBDmut IVT, anti-PPARg (DBD mutation: PPARg1 K132A/R137A, NR concentration 270 nM)
Procedure, shortened: as §1

[5] = tested on: PPARg homodimer (NR concentration 180 nM)
Procedure, shortened: as §1

[6] = tested on: PXR:RXRa (NR concentration 270 nM, RXRa partner concentration 90 nM)
Procedure, shortened: as §1

[7] = tested on: PXR homodimer (NR concentration 270 nM)
Procedure, shortened: as §1

[8] = tested on: RARa:RXR (NR concentration 270 nM, RXRa partner concentration 90 nM)
Procedure, shortened: as §1

[9] = tested on: RARa homodimer (NR concentration 270 nM)
Procedure, shortened: as §1

[10] = tested on: RARb:RXRa (NR concentration 270 nM, RXRa partner concentration 90 nM)
Procedure, shortened: as §1

Sequence | PBM binding z-score [1] | PBM binding z-score [2] | PBM binding z-score [3] | PBM binding z-score [4] | PBM binding z-score [5] | PBM binding z-score [6] | PBM binding z-score [7] | PBM binding z-score [8] | PBM binding z-score [9] | PBM binding z-score [10]
TCATATAGGTAAATGCTAGGTGAAAGTGCGATCT | 4.06 | 3.13 | 0.822 | 0.878 | 1.41 | 0.653 | 0.401 | 1.12 | 1.15 | 0.649
TAGCCTAGGTCATTCAGGGGCCAGTTTAGAAAGC | 1.47 | 2.77 | 0.115 | 0.428 | 0.877 | 2.37 | -0.0546 | 3.52 | -0.367 | 3.61
CCGACGGGGGCATAAGGTTACCATAAGCCAGCCC | 1.29 | 2.29 | 0.647 | 0.997 | 1.67 | 2.75 | 0.496 | 3.93 | 0.379 | 2.86
CCTTACGGGGCAAGGTTATAGCACGGGTGGTACG | -0.0352 | 0.442 | -0.313 | -0.783 | 0.309 | 0.145 | -0.13 | 0.546 | 0.0698 | 1.78
TCTTCTAGATCAGCAGGTTAAGAAAGCTGGCCAA | 1.75 | 0.956 | -0.541 | -0.141 | -0.0964 | 0.0261 | -0.795 | 0.252 | -0.167 | 0.235
CCTTACGGTTCAAGGTTATAGCACGGGTGGTACG | -0.682 | 0.211 | 0.502 | -0.14 | 1.49 | 2.28 | 1.34 | 2.24 | 1.14 | 1.73
ACTAGTTGGTCAGCTGAGGTCACATACAATTCGG | 1.59 | 2.44 | 0.89 | 0.482 | 2.09 | 5.26 | 1.85 | 4.17 | 0.305 | 3.4
TCATATAGGCAAACAGGTGAAAGTCCGTAAGTTA | 2.62 | 1.42 | 0.461 | 0.241 | 0.782 | 0.517 | 0.177 | 0.939 | 0.994 | 0.119
CAGCCTAGATCAGGGCCAGTATAGGAGGAACGTT | -0.475 | -0.568 | -0.718 | -0.931 | -0.197 | -0.797 | -0.456 | -0.741 | -0.525 | -0.399
GCTTACGGGTCACAGGTTATAGCATGAATAGAAT | 4.72 | 5.4 | 2.51 | 1.47 | 1.81 | 3.52 | -0.0291 | 4.84 | 0.515 | 4.03
ATACCAAGGTGAGCGTGAGGTCGTTGATACTAAC | 1.54 | 2.2 | 0.262 | -0.46 | 0.827 | 3.26 | 0.571 | 2.34 | 0.154 | 1.97
GCGACTTGGGCATCAGCAGGTTACCATAACTTAA | -0.319 | -0.238 | -1.02 | -0.802 | -0.13 | -0.0644 | -0.495 | 0.232 | -0.904 | 0.00104
TAGCCTAGGTCATTCAGGGGCCAGTCTAGAAAGC | 1.37 | 2.68 | 0.235 | 0.0209 | 2 | 2.58 | -0.494 | 3.47 | -0.518 | 3.75
GCTAGCAGGCCATTTGGGCCACTCAATGACGGGC | 0.571 | 0.308 | -1.6 | -2.1 | -1.14 | -0.943 | -1.18 | -1.05 | -0.661 | -0.143
CAAACTAGGTCACAGGAAGGTCAAAGTCCGCATG | 8.64 | 8.8 | 3.59 | 2.12 | 6.59 | 5.73 | 1.51 | 7.15 | 2.2 | 4.93
TCTGCTAGGTCAACGAGGGTCAGCTAATCTGCTA | 4.34 | 4.28 | -0.294 | -0.307 | 2.15 | 4.96 | -0.4 | 4.03 | -0.252 | 4.65
ATATGTAGGTTAGCTAGGGTCATTCAGACTAGGC | 6.58 | 6.18 | 2.95 | 1.89 | 3.4 | 5.64 | 2.1 | 4.85 | 1.52 | 2.71
CCAGACAGGTGACAGGTAACTCAGTCTGGTACGC | 1.77 | 1.46 | -0.216 | -0.746 | 0.536 | -0.209 | 0.203 | 0.0624 | 0.656 | 0.724
ACTAGCAGGCCAAGGGTCAATCAAGATTAGTCCG | 1.29 | 3.74 | -0.502 | -0.4 | 1.86 | 3.34 | -0.202 | 4.28 | -0.127 | 3.33
TCAGACAGGTGAAGGTAACGCAGGTACGCAGTCG | 2.13 | 1.24 | 0.76 | 0.126 | -0.401 | 0.411 | -0.161 | 0.66 | 0.254 | 1.16
GCATATAGGTAATGCAAGGTGAAAGTCCGATTGT | 4.12 | 3.49 | 0.246 | 0.658 | 0.642 | 0.573 | 0.208 | 1.73 | 0.262 | 0.407
CCGACCGGGGCAGAAAGGTTACCATACCATCCGG | -0.478 | -0.0375 | -0.85 | -1.32 | 0.496 | 1.16 | -0.029 | 1.83 | -0.144 | 2.06
AGAATGAGGTTAAGATCCGGGAAACAGAATACAT | 2.97 | 2.71 | 1.45 | 0.576 | 0.097 | 0.953 | 0.0989 | 2 | 0.396 | 1.88
CCGACTGGGGCATAAAGTTACCATAAGCCAGCCC | 2.19 | 1.79 | -0.543 | -1.06 | -0.724 | -0.621 | -0.245 | -0.613 | -0.145 | 0.149
CGAACTAGGTCATTGACAGGAGAGTGAATAGTAA | 7.92 | 8.28 | 2.36 | 3.6 | 1.32 | 1.04 | 0.0101 | 1.99 | 0.473 | 3.65
